Source: PubChem (Broad Institute)
Casp6 inh = inhibitors of human caspase-6; P55212; purified caspase-6, Z-VEID-R110 cleavage fluorescence; inhibition, % at 12.5 µM; actives 0.53% (n = 350,000); AID 686996;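 active means mean inhibition across replicates at least about 35%, with every replicate also reaching that limit, limit read from the data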;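 further: 0% = median of neutral control wells and 100% = no fluorescence left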
Target sequence (P55212 24-179 limits assumed): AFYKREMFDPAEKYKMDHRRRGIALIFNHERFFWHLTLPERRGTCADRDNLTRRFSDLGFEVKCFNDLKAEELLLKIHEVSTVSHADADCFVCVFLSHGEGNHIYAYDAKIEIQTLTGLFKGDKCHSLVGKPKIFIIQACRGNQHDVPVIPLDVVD
Target sequence (P55212 194-293 limits assumed): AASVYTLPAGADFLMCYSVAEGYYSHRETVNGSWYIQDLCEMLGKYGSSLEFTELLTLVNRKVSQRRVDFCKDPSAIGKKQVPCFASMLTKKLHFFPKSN
Env fusion inh = blocks HIV Env-driven cell-cell fusion; HeLa-JRFL Env/CEM21 cell fusion, luciferase; inhibition, % at 12.3 µM; actives 1.1% (n = 360,000); AID 651610;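 active means mean replicate inhibition score of at least 50 and every replicate individually at or above 50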;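 further: 0% = plate neutral controls and 100% = maraviroc near 300 nM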
NSD2 HMT inh = blocks human histone methyltransferase NSD2; O96028; NSD2 peptide methylation, AlphaScreen, 120 min; inhibition, % at 12.5 µM; actives 0.54% (n = 310,000); AID 743445; in the data active means inhibition above about 50%
PglD DTNB = PglD (C. jejuni) enzyme inhibition | purified PglD enzyme, DTNB colorimetric CoA detection | inhibition, % at 12.5 µM | actives 0.098% (n = 360,000) | AID 602405; in the data active means inhibition above about 16%, passing the limit was not always enough
ALR H2O2 inh = blocks human ALR sulfhydryl oxidase activity; purified ALR, DTT oxidation, H2O2 HRP-luminol luminescence; P55789; AID 485317; inhibition, % (concentration not given with the values); actives 3.8% (n = 290,000);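 active means mean replicate inhibition above about 79%, with every replicate also reaching it, limit read from the data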
Target sequence (P55789 whole entry, looked up): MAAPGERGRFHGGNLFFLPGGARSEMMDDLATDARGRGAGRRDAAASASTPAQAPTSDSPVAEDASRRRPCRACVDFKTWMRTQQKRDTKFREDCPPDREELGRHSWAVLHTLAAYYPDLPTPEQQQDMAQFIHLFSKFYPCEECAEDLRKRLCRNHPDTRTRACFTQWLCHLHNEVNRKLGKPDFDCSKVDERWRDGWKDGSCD
F508del corr = correctors of CFTR F508del function in bronchial epithelial cells; AID 720511; activity (quench increase), % at 7.58 µM; actives 0.36% (n = 350,000); CFBE cells, YFP halide quenching; stimulated with forskolin plus potentiator P3; % fluorescence drop versus neutral controls;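 active means mean added fluorescence quench of at least 8% versus neutral control, with both replicates also reaching 8%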;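 further: cells transiently co-express mutant CFTR-F508del with the halide-sensitive YFP; corrector assay measuring rescue of mutant channel to the surface after 24 h compound exposure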
Starred values were filed as active, the others as inactive; nt = no result shown; [ ] = dose if it differs, or a comment. This is a sample that favours compounds with a hit; in the whole collection about 4.1% have one here.

SMILES | Casp6 inh | Env fusion inh | NSD2 HMT inh | PglD DTNB | ALR H2O2 inh | F508del corr
Cn1c2ccccc2c2cc(/C=N/NC(=O)c3cc(O)cc(O)c3)ccc21 | 4.5 | nt | -1.1 | 4.1 | 1.7 | 2.7
Cn1c(SCc2ccc(C#N)cc2Cl)nc2ccccc21 | nt | nt | nt | 2.3 | 95.9* | nt
CNC(=O)C[C@@H]1CC[C@H]2[C@@H](COc3ccc(NC(=O)c4ccc5c(c4)OCO5)cc3C(=O)N2C)O1 | nt | 8.1[16.7 µM] | nt | -0.2 | nt | -2.7
C[C@@H]1CN([C@@H](C)CO)C(=O)c2cc(C#CCc3ccccc3)cnc2O[C@H]1CN(C)C(=O)C1CC1 | 1.3 | -14.9[16.7 µM] | nt | 3.6 | nt | -2.3
O=[N+]([O-])c1ccccc1/C=N/n1c(C2CCCCC2)n[nH]c1=S | nt | 18.9 | 16.1 | nt | 96.6* | nt
Cc1ccc(-c2csc(=S)[nH]2)cc1 | -0.9 | -41.6 | 3.0 | nt | 63.6 | -0.3
CCC(Oc1ccccc1)C(=O)Nc1ccccc1N1CCCC1 (stereo not given) | -78.3 | 29.7 | -1.6 | -0.9 | 31.9 | 0.4
Cc1ccc(-c2nc(SCC(=O)NCCN3C(=O)CSC3=O)[nH]c2-c2ccc(C)cc2)cc1 | nt | nt | nt | nt | 88.2* | nt
C/C(Cl)=C\Cn1c(Nc2ccccc2)nc2c1c(=O)n(C)c(=O)n2C | nt | nt | -3.4 | -1.8 | 87.2* | nt
N#Cc1ccc(-c2ccc(OCC(=O)Nc3cccnc3)cc2)cc1 | 1.3 | 59.4* | nt | -0.7 | -7.1 | 1.0
Cc1cc(N2CCN(c3ccccc3)CC2)nc(-c2ccccc2)n1 | nt | -67.2 | 10.9 | -3.6 | 2.2 | nt
Cc1ccc(SCC(=O)NCCN2C(=O)CSC2=O)c(C)c1 | nt | -1.2 | -2.8 | 0.5 | -18.0 | nt
COc1cccc(/C=N/NC(=O)CCn2nnc3ccccc32)c1 | -0.7 | 9.7 | -1.7 | -2.8 | 19.3 | 0.0
CC[C@@]12C(=O)N(c3ccccc3)C(=O)N1[C@H](c1ccc(OC)cc1)[C@@H]1C(=O)N(C(C)(C)C)C(=O)[C@@H]12 | -7.4 | 73.2* | nt | -0.3 | 6.9 | -0.5
C[C@@H]1CN([C@H](C)CO)C(=O)c2cc(NS(=O)(=O)c3ccccc3)ccc2O[C@@H]1CN(C)Cc1ccc2c(c1)OCO2 | 1.5 | 3.9[16.7 µM] | nt | -1.9 | nt | -1.1
CSC1=NCCN1C(=O)Cc1ccc(F)cc1 | -2.8 | 2.1 | nt | 0.5 | -2.9 | -1.9
Cc1cc(C)cc(N=c2c([N+](=O)[O-])nn(-c3ccc4c(c3)OCCO4)n2O)c1 | -1.9 | 65.2* | 2.8 | 10.0 | -14.7 | 0.7
COC(=O)c1[nH]c2ccc(C)cc2c1NS(=O)(=O)c1ccc(F)c(C)c1 | nt | -52.3 | 0.0 | 3.7 | 29.7 | nt
O=C(c1ccsc1)N1CCCC(Nc2ccc(F)c(F)c2)C1 (stereo not given) | 1.9 | 2.7 | 4.6 | -4.8 | 57.4 | -0.1
S=C(c1ccc(-c2ccccc2)cc1)N1CCOCC1 | -1.0 | 63.4* | 4.1 | -0.9 | -12.3 | -0.6
Nc1ccn([C@@H]2O[C@H](C(=O)NCc3ccc4c(c3)OCO4)[C@@H](O)[C@H]2O)c(=O)n1 | -0.4 | 77.4* | nt | 1.4 | nt | 0.5
O=C(O)CCSCC(=O)c1ccc2c(c1)OCCO2 | nt | nt | 1.1 | 1.5 | 98.2* | nt
CCCN(C)C[C@@H]1OCCCC[C@H](C)Oc2ccc(NC(=O)Nc3cccc4ccccc34)cc2C(=O)N([C@H](C)CO)C[C@@H]1C | 0.4 | nt | nt | nt | nt | 0.8
Cc1cc(C)nc(NS(=O)(=O)c2ccc(NC(=O)Cc3ccccc3)cc2)n1 | -1.6 | -1.2 | -1.1 | nt | -0.4 | nt
Cc1nnc(SCc2ccc(Cl)c(Cl)c2)s1 | 0.3 | 3.5 | -3.7 | nt | -7.4 | nt
SMILES | Casp6 inh | Env fusion inh | NSD2 HMT inh | PglD DTNB | ALR H2O2 inh | F508del corr
CC(=O)c1ccc(NC(=O)CSc2ccsc2[N+](=O)[O-])cc1 | 9.3 | 12.7 | 3.6 | nt | nt | 0.3
Cc1ccccc1N1C(=O)Cc2ccccc2C1=O | 54.3* | -4.4 | 4.6 | 5.1 | 15.4 | 0.9
Nc1cc(=O)[nH]c(SCc2ccccc2Cl)n1 | -0.3 | 7.1 | -1.2 | -6.9 | -6.6 | -3.4
O=C(CSC1=NS(=O)(=O)c2ccccc2N1)Nc1ccc(F)cc1 | 2.6 | -10.7 | nt | 0.2 | 96.7* | 0.4
CC(C)NC(=O)Nc1ccc2c(c1)CC(=O)N([C@H](C)CO)C[C@H](C)[C@@H](CN(C)C)O2 | 0.3 | 10.9[16.7 µM] | nt | -3.3 | nt | 0.0
O=c1cc(O)c2sc(Nc3ccc(F)c(Cl)c3)nc2[nH]1 | 4.7 | 68.1* | -3.1 | nt | 28.9 | 0.4
C[C@@H]1CCCCO[C@H](CN(C)Cc2ccccc2)[C@H](C)CN([C@H](C)CO)C(=O)c2cc(NC(=O)c3ccccc3)ccc2O1 | nt | 11.6[16.7 µM] | nt | -2.2 | nt | -1.6
Cn1nc(-c2ccc(C(=O)Nc3ccc(F)cc3)cc2)c2ccccc2c1=O | nt | nt | 1.0 | nt | -9.3 | nt
COc1cccc(OCCn2cc(C(=O)c3ccco3)c3ccccc32)c1 | nt | 65.9* | -2.3 | -3.8 | -0.2 | nt
Cc1cccc(NC(=O)CSCC(=O)Nc2ccc(N3CCOCC3)cc2N2CCOCC2)c1 | 1.4 | 10.3 | nt | -0.4 | nt | 0.6
COc1ccc(N2CCN(C(c3ccc4ncccc4c3)c3nnnn3C(C)C)CC2)cc1 (stereo not given) | 1.0 | 3.3 | 4.8 | 1.4 | 76.3* | 3.1
COc1ccc(Cl)cc1NC(=O)CSc1sc2c(O)cc(=O)[nH]c2c1C#N | 28.1 | 2.8 | nt | -1.9 | 98.6* | -0.2
O=C(Nc1ccccc1C(=O)N/N=C/c1ccc(F)cc1)c1ccccc1Br | nt | -8.7 | -1.9 | -1.7 | nt | nt
CCC(=O)Nc1ccc(SC#N)cc1C | -2.2 | nt | -3.3 | nt | 98.4* | -0.8
O=C(Nc1cccc(-c2nn[nH]n2)c1)c1csc2c1CCCC2 | nt | nt | -2.8 | 7.0 | 98.8* | nt
CCN1CCN(C(=O)c2ccc(CS(=O)(=O)Cc3ccccc3Cl)o2)CC1 | 63.4* | 32.8 | 4.9 | 3.0 | nt | -2.5
Cc1ccc2c(c1)c1c(n2CC(O)CN2CCOCC2)CCCC1 (stereo not given) | nt | nt | nt | nt | 9.0 | nt
CCN=c1scc(-c2ccc3c(c2)NC(=O)CO3)n1N=C1CCCC1 | 4.6 | 46.6 | 6.6 | -3.5 | 90.6* | 2.4
O=C(O)c1ccc(CN2C(=O)c3cccc4c([N+](=O)[O-])ccc(c34)C2=O)cc1 | 2.4 | nt | nt | -3.5 | nt | nt
CC1=CC(C)(C)N2C(=O)C(=Nc3ccc(O)cc3)c3cccc1c32 | 3.8 | -17.7 | 15.5 | nt | 96.9* | -2.7
O=[N+]([O-])c1ccccc1/C=N/n1c(C(F)(F)F)n[nH]c1=S | -0.1 | -5.4 | 4.5 | nt | 94.9* | -5.7
COc1ccccc1NC(=O)N[C@H]1CC[C@@H](CCNC(=O)Cc2ccccn2)O[C@@H]1CO | 1.7 | -13.4[16.7 µM] | nt | 4.6 | nt | -0.7
CCCCc1c(-c2ccccc2OC)ncn1Cc1ccc(-c2ccccc2)cc1 | -3.5 | 17.1 | nt | nt | nt | 4.0
